Measured values: PubChem BioAssay (NCATS)
The other results are listed elsewhere or left out. Entries that show only a call come without a potency. Results filed as inconclusive are left out. Calls of active or inactive are those of the source. The call rests on the fitted dose curve; in most records, active means well fitted cell-killing curve with a large enough effect; inconclusive means small, poorly fitted or top-dose-only effect, or effect the other way; inactive means flat fitted curve, though single readings scatter.

Assay: Cell viability qHTS assay in S16 Pmp22-F2sN cells - Confirmatory screen (AID 1508641)
Details: S16 Schwann cells viability, CellTiter-Glo ATP luminescence, 24 h; series mostly up to 57.5 µM
Source text: Assay Provider: Jim Inglese Ph.D. National Center for Advancing Translational Science, National Institutes of Health, Rockville, MD CMT is a heterogeneous group of neurological disorders that affect approximately 1 in 2,500 people. In particular, the most common form of CMT, CMT1A is genetically linked to the duplication of the PMP22 gene which leads to Schwann cell overexpression, thus manifesting itself as a typical case of dose-sensitive diseases. To identify small molecule compounds that can mediate the expression of PMP22 we developed a phenotypic assay screening strategy by utilizing genome editing techniques to construct Schwann cell lines containing novel reporter technology to monitor the transcriptional or translational regulation of PMP22. For high sensitivity we use a bioluminescent reporter system embedded in the 3' UTR of the PMP22 gene (S16(c9) Pmp22-F2sN) to identify compounds that inhibit gene expression. […] We can further discriminate the effect of all transcriptionally active molecules on PMP22 translation or stability with an assay that incorporates a short NLuc peptide (HiBiT) at the C-terminus of expressed PMP22 (S16(f8) PMP22-HiBiT) allowing alpha complementation and luminescence detection of membrane-associated PMP22 protein. These assays were screened against the NCATS Sytravon Library Collection. Miniaturization of these assays to 1536-well plate format for quantitative high throughput screening (qHTS) yielded rich data sets immediately from the qHTS assay (S16(c9) Pmp22-F2sN), when compared with data from a cell viability assay (Cell TiterGlo) to identify compounds that decreased the output signals through cellular toxicity to streamline the selection process of actives for subsequent characterization using the HiBiT assay (S16(f8) PMP22-HiBiT).
Cell viability assay in S16 Pmp22-F2sN cells PROTOCOL TABLE (format as described by Inglese J, Shamu CE and Guy RK. 2007) SEQUENCE No. (e.g., 1, 2, 3, etc.); PARAMETER (e.g., Cells, Incubation, Reagent, etc.); VALUE and DESCRIPTION. 1. Cells. Add 500-1,000 cells in 4 uL in growth media (DMEM High Glucose, No Phenol Red media + 10% heat-inactivated FBS + 1% Pen/Strep supplemented media) per well into Greiner 1536-well white/solid bottom high base, TC-treated plates. 2. Compounds. Library compounds and controls added at 23nL per well, transferred by Pin Tool. 3. Incubation. Incubate plates at 37C, 5% CO2, 95% RH for 24 h. 4. Reagent. Add 3uL CellTiter-Glo per well of Greiner 1536-well plates. 5. Incubation. Incubate plates at room temperature for 15 min., protect from light. 6. Detector. FLuc luminescence measured using CCD-based camera (Viewlux). NOTES (numbers refer to Sequence numbers above; values are from representative experiments) 6. Luminescence Read: Clear filter; Exposure = 1 sec, Gain = High, Speed = Slow, Binning = 2X REFERENCES: 1. Inglese J, Shamu CE and Guy RK, Reporting data from high throughput screening of small molecule libraries, Nature Chemical Biology, 2007, 3(8): 438-441. doi.org/10.1038/nchembio0807-438 2. Yasgar A, Shinn P, Jadhav A, Auld DS, Michael S, Zheng W, Austin CP, Inglese J and Simeonov A, Compound Management for Quantitative High-Throughput Screening. J. Assoc. Lab. Auto., 2008, 13: 79-89. doi: 10.1016/j.jala.2007.12.004
Potency means the concentration at half of the fitted maximal effect.

| Structure (SMILES) | Potency |
| --- | --- |
| O=S(=O)(c1ccc(Cl)cc1)c1nnn2c1nc(NC1CCCC1)c1sccc12 | inactive |
| CCOC(=O)c1c(C)[nH]c(CCC(=O)NCCCN2CCN(c3cc(C)ccc3C)CC2)c1C | 30.6 µM (active) |
| CCOc1ccc(NC(=O)c2c(NC(=O)Cc3ccccc3)sc3c2CCC(C)C3)cc1 (stereo not drawn) | inactive |
| CCc1ccc(NC(=O)CN2CCSc3ccc(S(=O)(=O)N4CCCC4)cc32)cc1 | inactive |
| CCC1CCCCN1CCCNC(=O)c1cc2c(Cl)nc3ccccc3c2s1 (stereo not drawn) | inactive |
| CCCn1c(=N)c(C(=O)NCc2ccccc2)cc2c(=O)n3cccc(C)c3nc21 | inactive |
| CCOCCCNC(=O)c1c(NC(=O)c2nc(SC)ncc2Cl)sc2c1CCCC2 | inactive |
| CC(C)(C)c1ccc(C(=O)NCC(c2ccco2)S(=O)(=O)c2ccc(F)cc2)cc1 (stereo not drawn) | inactive |
| Cc1ccc(C)n1-c1nnc(N2CCC(C(=O)NCc3ccccc3Cl)CC2)s1 | inactive |
| Cc1ccc(OCCSc2nc3ccc(NC(=O)COc4ccc(C)cc4)cc3s2)cc1 | inactive |
| Cc1sc(C2C(C#N)=C(N)N(c3cccc(Cl)c3)C3=C2C(=O)CCC3)cc1CN1CCOCC1 (stereo not drawn) | inactive |
| COc1ccc(CCNC(=O)c2cc(=O)c3c(C)cc(C)cc3o2)cc1OC | inactive |
| O=C(NCCCN1CCN(c2cccc(Cl)c2)CC1)c1nnc(Cc2ccc(F)cc2Cl)o1 | inactive |
| CC(=O)N1CCCc2cc(S(=O)(=O)N3CCCC(C(=O)N4CCN(c5cccc(Cl)c5)CC4)C3)ccc21 (stereo not drawn) | 27.3 µM (active) |
| O=C(c1ccc2c(c1)N(Cc1ccc(F)cc1)C(=O)c1ccccc1S2(=O)=O)N1CCN(c2ccccn2)CC1 | inactive |
| Cc1cccc(Nc2cc(C)nc(-n3nc(C)cc3C)n2)c1 | inactive |
| Cc1ccc(Cn2c(C)c3cnn(CC(=O)NCc4ccccc4)c(=O)c3c2C)cc1 | inactive |

| Structure (SMILES) | Potency |
| --- | --- |
| Cc1ccc(NC(=O)c2nc(S(=O)(=O)Cc3cccc(C)c3)ncc2Cl)cc1 | 30.6 µM (active) |
| Cc1cc(OCC(=O)NCC2(N(C)C)CCCCC2)cc(C)c1Cl | inactive |
| CCOC(=O)c1ccc(N2C(=O)c3n[nH]c(C)c3C2c2ccc(O)c(OC)c2)cc1 (stereo not drawn) | inactive |
| CCCS(=O)(=O)c1ncc(Cl)c(C(=O)Nc2scc(-c3ccccc3)c2C(=O)OCC)n1 | 27.3 µM (active) |
| Cc1ccccc1CNC(=O)CSc1nnc(C)c2c(C)n(-c3ccccc3)nc12 | inactive |
| Cc1cc(F)ccc1NS(=O)(=O)c1ccc(-n2cccn2)cc1 | inactive |
| COc1ccccc1Nc1c2c(nc3ccc(NC(=O)/C=C/c4cc(OC)c(OC)c(OC)c4)cc13)CCCC2 | 17.2 µM (active) |
| COc1ccc(-c2onc(C)c2C)cc1S(=O)(=O)NCC1CCN(Cc2cccc(F)c2)CC1 | inactive |
| CCOC(=O)C1CCN(C(=O)CSc2c3c(nc4ccc(Cl)cc24)CCCC3)CC1 | inactive |
| COc1cccc(NC(=O)CSC2=Nc3ccccc3C3=NC(CC(=O)NC4CCCCC4)C(=O)N23)c1 (stereo not drawn) | inactive |
| Cc1nnc(SCC(=O)NCc2ccccc2Cl)c2nn(-c3ccccc3)c(C)c12 | inactive |
| CCC1=Nc2cc(C(=O)NCCCOC(C)C)ccc2Sc2ccc(C)cc21 | inactive |
| COc1cccc(NC(=O)N(Cc2cn(C)c3ccccc23)C2CCCCCC2)c1 | inactive |
| COc1ccc(C2Sc3ccccc3NC3=C2C(=O)c2ccccc23)c(OC)c1OC (stereo not drawn) | inactive |
| O=C(c1ccc(C(F)(F)F)cc1)N1CCC(c2nc(-c3ccc(S(=O)(=O)N4CCCC4)cc3)no2)CC1 | inactive |
| Cc1ccc(CCNC(=O)C2CCN(c3nnc(-n4cccc4CNc4ccc(C)cc4)s3)CC2)cc1 | inactive |
